These results are taken from PubChem BioAssay (NCATS).

Usually viability stands for a read-out of living cells in per cent, often relative to untreated cells.

Records with an inconclusive call do not appear. Unmarked numbers belong to inactive results. Active and inactive are the calls of the source. Calls follow the shape of the dose curve; as a rule, active = well fitted inhibition curve with a large enough effect; inconclusive = small, poorly fitted or top-dose-only effect; inactive = no such curve, though single readings can be large or run the other way.
Potency is read from the fitted curve at half-maximal effect.

One test in a line: BET inhibitor-based combinations targeting novel dependencies in MECOM-rearranged (r) AML: SET-2 cell line (AID 2202231). Also: nearly all actives have a fitted effect of over 35% in size.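 As to viability: plate controls were DMSO treated cells for no effect and wells without cells for full effect.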 As to conditions: SET-2 AML cells viability, CellTiter-Glo luminescence, 48 h; viability: hits give low values, concentration not given here. In a few lines:
(§1)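 Cells were plated at 500 per well and exposed to an 11-point dose series of each drug for 48 hr. Viability was measured by CellTiter-Glo luminescence, normalized to DMSO and empty-well controls, and summarized as AUC and per-cell-line Z-AUC.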
For orientation: ATP-based viability assays read luminescence as a measure of living cells.
In the case of `Cn1cc(-c2ccc3ncc(Cc4ccc5ncccc5c4)n3n2)cn1`, the viability was 105%.

In the case of `C=CC(=O)Nc1cccc(Nc2nc(Nc3ccc(Oc4ccnc(C(=O)NC)c4)cc3)ncc2F)c1`, the Potency was 23.5 µM (active).

In the case of `Oc1ccc(Nc2nc(-c3ccc(Cl)cc3)cs2)cc1`, the Potency is 9.34 µM (active).

Turning to `Cc1ccc(CN2CCNCC2)cc1NC(=O)CNc1ccc(F)c(F)c1`, the viability was 115%.

Another test can be described thus: BET inhibitor-based combinations targeting novel dependencies in MECOM-rearranged (r) AML: OCI-AML3 cell line (AID 2202232). Also: nearly all actives have a fitted effect of over 35% in size.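 As to viability (% of control): plate controls were DMSO vehicle wells for no effect and wells without cells for full effect.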 Conditions: CellTiter-Glo luminescence, 48 h; Potency: OCI-AML3 viability; series mostly up to 46 µM; viability (% of control): at the top concentration. In a few lines:
as §1
As for `C=CC(=O)Nc1cccc(Nc2nc(Nc3ccc(Oc4ccnc(C(=O)NC)c4)cc3)ncc2F)c1`, the Potency is 18.6 µM (active).

As for `Cc1ccc(CN2CCNCC2)cc1NC(=O)CNc1ccc(F)c(F)c1`, the “viability (% of control)” value was 87.4%.

With `Cn1cc(-c2ccncc2)c(-c2ccc(OCc3ccc4ccccc4n3)cc2)n1`, the Potency is 11.8 µM (active).

The nature of a further test: BET inhibitor-based combinations targeting novel dependencies in MECOM-rearranged (r) AML: MV-4-11 cell line (AID 2202233). Also: nearly all actives have a fitted effect of over 45% in size.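 As to viability, % of control: plate controls were DMSO for no effect and blank wells for full effect.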 As to conditions: MV-4-11 AML viability, CellTiter-Glo luminescence, 48 h; series mostly up to 46 µM; viability, % of control: at the top concentration. In a few lines: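 Activity is given as area under the curve and as Z-AUC, mean-centred within each cell line. It comes from 11-point dose curves normalized to DMSO and empty wells. CellTiter-Glo luminescence was read after 48 hr drug exposure of 500 cells/well.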
Regarding `Cn1cc(-c2ccc3ncc(Cc4ccc5ncccc5c4)n3n2)cn1`, the Potency is 18.6 µM (active).

In the case of `C=CC(=O)Nc1cccc(Nc2nc(Nc3ccc(Oc4ccnc(C(=O)NC)c4)cc3)ncc2F)c1`, the Potency is 6.61 µM (active).

Consider `Oc1ccc(Nc2nc(-c3ccc(Cl)cc3)cs2)cc1`, for which the Potency was 14.8 µM (active).

On to `Cc1ccc(CN2CCNCC2)cc1NC(=O)CNc1ccc(F)c(F)c1`, for which the “viability, % of control” value was 102%.

`Cn1cc(-c2ccncc2)c(-c2ccc(OCc3ccc4ccccc4n3)cc2)n1`: the Potency was 5.9 µM (active).
